Laboratory results: PubChem BioAssay (Tox21)
Values joined by “and” are separate entries in the source; they are usually repeats but may differ in a detail not shown here. Identical values can stand only once. Inconclusive results are not listed. Where a call stands in place of a potency, no number is given. More than one record can exist for a structure, and the calls need not agree. Active and inactive are the calls of the source. Unless noted, calls follow the shape of the dose curve; as a rule, active = well fitted curve in the direction sought with a large enough effect in the repeat runs; inconclusive = weak or mixed curves; inactive = no such curve, though single readings can be large; an effect the other way counts as inactive or inconclusive.

Columns and labels:
[1] = qHTS assay to identify small molecule agonists of the estrogen receptor alpha (ER-alpha) signaling pathway in the presence of an antagonist - cell viability counter screen (AID 1259386);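 also: cells exposed to compounds for 22 h at 37 °C before the viability read; nearly all actives have a fitted effect of over 30% in size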; also: potency is read from the fitted curve at half-maximal effect
Procedure, shortened: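 Steps: 5-day stripped-FBS culture; seed and incubate 24hr; add ICI-182,780 (10.0nM final); pin 15-point compound titration; incubate 22hr at 37C; add CellTiter-Fluor at 21hr; read fluorescence.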

[2] = target: Progesterone receptor (Homo sapiens) (UniProt P06401); assay: qHTS assay to identify small molecule antagonists of the progesterone receptor (PR) signaling pathway (AID 1346795; active = well fitted inhibition curve with a large enough effect in the signal ratio in the repeat runs, not every such curve was filed as active; the % refers to the signal ratio; also: potency is read from the fitted curve at half-maximal effect)
Procedure, shortened: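 Stimulus R5020 at 1 nM final; cells HEK293T PR-UAS-bla; medium with 2% charcoal-stripped FBS; compound exposure 16 hr at 37C, 5% CO2; detection by FRET beta-lactamase substrate, 2 hr, room temperature.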

[3] = qHTS assay to identify small molecule antagonists of the progesterone receptor (PR) signaling pathway - cell viability counter screen (AID 1346798); also: nearly all actives have a fitted effect of over 50% in size; also: potency is read from the fitted curve at half-maximal effect
Procedure, shortened: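 In the same plates used for the beta-lactamase readout, cell viability of compound- and R5020-treated PR-UAS-bla HEK293T cells (16 hr, 37C) was assessed by CellTiter-Glo luminescence.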

[4] = qHTS assay to identify small molecule agonists of the progesterone receptor (PR) signaling pathway - cell viability counter screen (AID 1346799; calls by dose curve; also: nearly all actives have a fitted effect of over 45% in size)
Procedure, shortened: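 Multiplexed viability read: CellTiter-Glo luminescence, 30 min RT, following LiveBLAzer FRET measurement on PR-UAS-bla HEK293T cells exposed to compounds 16 hr.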

[5] = qHTS assay to identify small molecule antagonists of the TGF-beta/Smad signaling pathway - cell viability counter screen (AID 1346824); also: nearly all actives have a fitted effect of over 50% in size
Procedure, shortened: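 Cytotoxicity counter-screen run in the same wells as the beta-lactamase Smad reporter read: CellTiter-Glo luminescence after 30 min at room temperature. HEK 293T SBE-bla cells had 5 hr compound exposure at 37 C with TGF-beta1 (0.25 ng/mL stock).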

[6] = qHTS assay to identify small molecule agonists of the TGF-beta/Smad signaling pathway - cell viability counter screen (AID 1346829); also: top concentration of the series differs between compounds; nearly all actives have a fitted effect of over 45% in size
Procedure, shortened: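 CellTiter-Glo luminescence readout; SBE-bla HEK 293T cells, overnight plating, compound 5 hr at 37 C/5% CO2, then bla substrate 2 hr RT, then CellTiter-Glo 30 min RT.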

[7] = qHTS assay to identify small molecule agonists of the TGF-beta/Smad signaling pathway (AID 1346859; active = well fitted activation curve with a large enough effect in the signal ratio in the repeat runs, not every such curve was filed as active; the % refers to the signal ratio; also: series mostly up to about 77 µM)
Procedure, shortened: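 Screening used HEK 293T SBE-bla cells at 4,000/well. Test agents: 5 hr, 37 C. Detection: FRET substrate, 2 hr RT, then excitation 405 nm with emissions at 460 and 530 nm.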

[8] = target: Thyrotropin-releasing hormone receptor (Homo sapiens) (UniProt P34981); assay: qHTS assay to identify small molecule antagonists of the thyrotropin-releasing hormone receptor (TRHR) signaling pathway (AID 1346877; active = well fitted inhibition curve with a large enough effect in the repeat runs, not every such curve was filed as active; also: potency is read from the fitted curve at half-maximal effect)
Procedure, shortened: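 Human TRHR in HEK293 cells; inhibition of the intracellular calcium rise triggered by 1 nM TRH was followed by fluorescence over 3 min. Compounds were run at 15 concentrations, three replicates each.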

[9] = target: Thyrotropin-releasing hormone receptor (Homo sapiens) (UniProt P34981); assay: qHTS assay to identify small molecule agonists of the thyrotropin-releasing hormone receptor (TRHR) signaling pathway (AID 1346891; calls by dose curve; also: potency is read from the fitted curve at half-maximal effect; as to activation: series mostly up to about 58 µM)
Procedure, shortened: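 Readout was intracellular calcium fluorescence in TRHR-Hek293 cells. Cells were incubated 18 h, dye-loaded 2 h at 37 °C, and treated with compound in agonist mode.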

[10] = Human pregnane X receptor (PXR) small molecule agonists, qHTS cell viability counter screen (AID 1346977); also: nearly all actives have a fitted effect of over 50% in size; also: potency is read from the fitted curve at half-maximal effect
Procedure, shortened: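 In each well, the PXR reporter HepG2 line was checked for viability: CellTiter-Fluor reagent added 23hr post-dosing, fluorescence read after 1hr incubation at 37C.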

[11] = Caspase-3/7 induction in HepG2 cells by small molecules, qHTS assay (AID 1346978); also: nearly all actives have a fitted effect of over 15% in size
Procedure, shortened: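 Caspase-3/7 induction was measured by Caspase-Glo 3/7 luminescence (30 min, room temperature) after a 17 hr compound exposure of wild-type HepG2 cells seeded at 2,000 per well and pre-incubated 5 hr.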

[12] = Caspase-3/7 induction in CHO-K1 cells by small molecules, qHTS cell viability counter screen (AID 1346979); also: nearly all actives have a fitted effect of over 35% in size; also: potency is read from the fitted curve at half-maximal effect
Procedure, shortened: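 Following a 5hr settling period, CHO-K1 cells at 1,500 per well received DMSO-dissolved compounds. Cell viability was quantified 16hr later by CellTiter-Fluor fluorescence, measured after 1hr with reagent at 37C.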

[13] = Caspase-3/7 induction in CHO-K1 cells by small molecules, qHTS assay (AID 1346980); also: nearly all actives have a fitted effect of over 15% in size
Procedure, shortened: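 Luminescent Caspase-Glo 3/7 read (30min, room temperature) quantified apoptosis induction. Cells were wild-type CHO-K1, treated with compound for 17hr at 37 C and 5% CO2.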

[14] = Caspase-3/7 induction in HepG2 cells by small molecules, qHTS cell viability counter screen (AID 1346981); also: nearly all actives have a fitted effect of over 30% in size; also: potency is read from the fitted curve at half-maximal effect
Procedure, shortened: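 The parent HepG2 line is plated at 2,000 cells per well and rested 5 hr before compound pinning from DMSO stocks. Following a 16-hr treatment at 37 C, a fluorogenic live-cell substrate (CellTiter-Fluor) reports viability after 1 hr.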

[15] = target: Nuclear receptor subfamily 1 group I member 2 (Homo sapiens) (UniProt O75469); assay: Human pregnane X receptor (PXR) small molecule agonists, qHTS assay (AID 1346982); also: nearly all actives have a fitted effect of over 35% in size; also: potency is read from the fitted curve at half-maximal effect
Procedure, shortened: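 After plating in 5% charcoal-stripped FBS and a 5 hr rest, PXR-Luc HepG2 cells received compounds in DMSO. Following 24 hr at 37 C, ONE-Glo was added and light output read.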

[16] = target: Cytochrome P450 2D6 (Homo sapiens) (UniProt P10635); assay: Cytochrome P450 Family 2 Subfamily D Member 6 (CYP2D6) small molecule antagonists: luciferase reporter qHTS assay (AID 1671196); also: nearly all actives have a fitted effect of over 50% in size; also: potency is read from the fitted curve at half-maximal effect
Procedure, shortened: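 Quantitative HTS of Tox21 chemicals against CYP2D6 using a luminescent proluciferin substrate. After NADPH addition, 1 h room-temperature reaction; luminescence recorded 20 min post detection reagent.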

[17] = target: Cytochrome P450 2C19 (Homo sapiens) (UniProt P33261); assay: Cytochrome P450 Family 2 Subfamily C Member 19 (CYP2C19) small molecule antagonists: luciferase reporter qHTS assay (AID 1671197); also: nearly all actives have a fitted effect of over 65% in size; also: potency is read from the fitted curve at half-maximal effect
Procedure, shortened: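 Enzyme-substrate mix with proluciferin substrate (P450-Glo CYP2C19 system) preincubated with compounds 10 min at room temperature; NADPH regeneration solution added, 37C for 1 h; detection reagent stops reaction, luminescence read after 20 min. Ketoconazole positive control.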

[18] = target: Progesterone receptor (Homo sapiens) (UniProt P06401); assay: qHTS assay to identify small molecule agonists of the progesterone receptor (PR) signaling pathway (AID 1346784; calls by dose curve; also: nearly all actives have a fitted effect of over 30% in size)
Procedure, shortened: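 Reporter assay, GripTite PR-UAS-bla HEK 293T cells: 16 hr exposure to DMSO-dissolved compounds at 37C, 5% CO2, in steroid-depleted (2% charcoal-stripped FBS) medium; beta-lactamase measured by FRET fluorescence.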

[19] = target: Nuclear receptor subfamily 1 group I member 2 (Rattus norvegicus) (UniProt Q9R1A7); assay: Rat pregnane X receptor (rPXR) activation by small molecules, qHTS assay (AID 1346983); conditions: rPXR luciferase reporter cells, One-Glo luminescence, 24 h; stronger effect = higher value; also: nearly all actives have a fitted effect of over 20% in size
Procedure, shortened: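 Luminescent readout (One-Glo luciferase, 30 min room temperature) followed 24 hr compound treatment at 37 C of rPXR cells plated 2,000 per well and preincubated 5hr; qHTS format with compounds delivered in DMSO.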

Sequence of Nuclear receptor subfamily 1 group I member 2 (Homo sapiens) (O75469 whole entry, looked up): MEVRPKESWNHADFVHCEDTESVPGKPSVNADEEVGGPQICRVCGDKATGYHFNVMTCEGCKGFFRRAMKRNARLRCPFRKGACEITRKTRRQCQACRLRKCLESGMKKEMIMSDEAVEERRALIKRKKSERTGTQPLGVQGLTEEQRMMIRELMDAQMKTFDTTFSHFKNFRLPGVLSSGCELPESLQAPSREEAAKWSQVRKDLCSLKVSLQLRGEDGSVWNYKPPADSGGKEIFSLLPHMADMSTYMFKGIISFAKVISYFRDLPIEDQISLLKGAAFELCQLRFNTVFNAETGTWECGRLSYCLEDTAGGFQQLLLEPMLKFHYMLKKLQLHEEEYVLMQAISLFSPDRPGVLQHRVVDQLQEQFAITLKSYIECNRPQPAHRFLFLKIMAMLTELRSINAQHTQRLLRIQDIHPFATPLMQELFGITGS
Sequence of Cytochrome P450 2C19 (Homo sapiens) (P33261 whole entry, looked up): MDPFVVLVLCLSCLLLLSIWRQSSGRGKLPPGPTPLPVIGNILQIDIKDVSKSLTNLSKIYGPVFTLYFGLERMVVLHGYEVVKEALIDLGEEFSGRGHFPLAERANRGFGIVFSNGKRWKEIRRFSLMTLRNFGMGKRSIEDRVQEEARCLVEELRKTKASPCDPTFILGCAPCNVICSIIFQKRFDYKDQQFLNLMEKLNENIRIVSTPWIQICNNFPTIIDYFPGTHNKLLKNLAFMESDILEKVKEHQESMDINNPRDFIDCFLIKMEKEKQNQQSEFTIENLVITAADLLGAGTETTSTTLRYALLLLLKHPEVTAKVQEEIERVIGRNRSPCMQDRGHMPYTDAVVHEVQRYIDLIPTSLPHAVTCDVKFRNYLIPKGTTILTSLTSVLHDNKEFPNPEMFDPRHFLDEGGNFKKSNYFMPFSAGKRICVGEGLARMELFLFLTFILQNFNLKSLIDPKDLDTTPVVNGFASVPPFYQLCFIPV
Sequence of Thyrotropin-releasing hormone receptor (Homo sapiens) (P34981 whole entry, looked up): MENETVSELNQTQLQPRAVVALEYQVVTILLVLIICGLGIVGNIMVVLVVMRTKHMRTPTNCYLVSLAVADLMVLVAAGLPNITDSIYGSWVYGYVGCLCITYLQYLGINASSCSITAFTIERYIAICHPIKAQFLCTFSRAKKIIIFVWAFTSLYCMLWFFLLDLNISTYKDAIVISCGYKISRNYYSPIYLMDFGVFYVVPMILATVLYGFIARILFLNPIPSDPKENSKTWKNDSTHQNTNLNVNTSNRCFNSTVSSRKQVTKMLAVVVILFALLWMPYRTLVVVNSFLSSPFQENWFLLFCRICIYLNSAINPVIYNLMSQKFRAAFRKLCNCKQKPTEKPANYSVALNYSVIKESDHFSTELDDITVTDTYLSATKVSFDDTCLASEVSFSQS
Sequence of Progesterone receptor (Homo sapiens) (P06401 whole entry, looked up): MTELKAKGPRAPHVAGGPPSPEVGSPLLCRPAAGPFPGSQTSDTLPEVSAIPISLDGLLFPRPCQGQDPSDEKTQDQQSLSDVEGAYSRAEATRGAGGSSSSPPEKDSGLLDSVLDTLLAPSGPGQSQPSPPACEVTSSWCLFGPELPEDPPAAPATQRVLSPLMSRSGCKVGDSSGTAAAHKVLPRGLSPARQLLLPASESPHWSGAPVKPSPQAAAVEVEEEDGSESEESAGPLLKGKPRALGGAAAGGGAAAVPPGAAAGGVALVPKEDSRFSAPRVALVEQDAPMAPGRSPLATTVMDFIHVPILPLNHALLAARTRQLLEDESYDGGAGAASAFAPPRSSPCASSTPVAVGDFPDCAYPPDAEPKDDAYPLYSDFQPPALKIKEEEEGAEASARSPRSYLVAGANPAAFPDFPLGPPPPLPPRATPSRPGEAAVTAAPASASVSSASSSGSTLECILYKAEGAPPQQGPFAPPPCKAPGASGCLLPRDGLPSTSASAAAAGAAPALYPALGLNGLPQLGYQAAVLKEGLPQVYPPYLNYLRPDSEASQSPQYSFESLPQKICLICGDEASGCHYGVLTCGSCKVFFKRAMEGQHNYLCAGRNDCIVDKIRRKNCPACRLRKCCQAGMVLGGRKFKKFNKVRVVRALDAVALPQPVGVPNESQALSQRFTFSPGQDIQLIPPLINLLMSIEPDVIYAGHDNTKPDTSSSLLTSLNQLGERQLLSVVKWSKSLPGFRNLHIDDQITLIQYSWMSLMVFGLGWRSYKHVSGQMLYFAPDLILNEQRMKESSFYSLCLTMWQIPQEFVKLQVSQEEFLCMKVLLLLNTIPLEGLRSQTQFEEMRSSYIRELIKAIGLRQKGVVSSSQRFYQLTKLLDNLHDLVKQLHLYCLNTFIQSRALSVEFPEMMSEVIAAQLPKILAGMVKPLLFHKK
Sequence of Cytochrome P450 2D6 (Homo sapiens) (P10635 whole entry, looked up): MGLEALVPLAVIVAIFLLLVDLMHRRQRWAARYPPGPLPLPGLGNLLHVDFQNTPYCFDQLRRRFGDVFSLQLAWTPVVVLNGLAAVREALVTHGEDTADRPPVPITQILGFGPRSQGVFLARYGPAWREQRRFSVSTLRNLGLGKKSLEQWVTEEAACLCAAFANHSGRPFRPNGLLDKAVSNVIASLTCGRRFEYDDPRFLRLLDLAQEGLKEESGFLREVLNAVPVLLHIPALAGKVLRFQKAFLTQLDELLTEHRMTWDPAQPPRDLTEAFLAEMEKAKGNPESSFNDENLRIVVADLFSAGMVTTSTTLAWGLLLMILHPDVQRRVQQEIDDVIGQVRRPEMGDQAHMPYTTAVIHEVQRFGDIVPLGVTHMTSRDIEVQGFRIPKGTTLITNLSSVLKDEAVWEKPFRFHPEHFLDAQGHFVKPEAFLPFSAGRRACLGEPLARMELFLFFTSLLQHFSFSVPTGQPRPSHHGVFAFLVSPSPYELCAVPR
Sequence of Nuclear receptor subfamily 1 group I member 2 (Rattus norvegicus) (Q9R1A7 whole entry, looked up): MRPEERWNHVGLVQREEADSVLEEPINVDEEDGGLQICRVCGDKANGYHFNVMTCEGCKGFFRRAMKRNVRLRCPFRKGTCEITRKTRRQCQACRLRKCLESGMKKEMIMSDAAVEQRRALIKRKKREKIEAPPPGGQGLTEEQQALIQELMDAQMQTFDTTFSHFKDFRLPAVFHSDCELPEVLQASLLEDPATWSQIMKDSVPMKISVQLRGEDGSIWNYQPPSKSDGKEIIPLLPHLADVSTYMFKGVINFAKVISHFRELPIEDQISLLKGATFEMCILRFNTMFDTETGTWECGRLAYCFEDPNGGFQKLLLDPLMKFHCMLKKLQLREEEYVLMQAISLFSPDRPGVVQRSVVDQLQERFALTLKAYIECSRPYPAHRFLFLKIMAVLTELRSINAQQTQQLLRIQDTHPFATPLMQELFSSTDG

| Structure (SMILES) | Potency [1] | Potency [2] | Potency [3] | Potency [4] | Potency [5] | Potency [6] | outcome [7] | Potency [8] | Potency [9] | Potency [10] | Potency [11] | Potency [12] | Potency [13] | Potency [14] | Potency [15] | Potency [16] | Potency [17] | Potency [18] | max activation [19] |
| --- | --- | --- | --- | --- | --- | --- | --- | --- | --- | --- | --- | --- | --- | --- | --- | --- | --- | --- | --- |
| C1COC(NC(C2CC2)C2CC2)=N1 | inactive | inactive | inactive | inactive | inactive | inactive | inactive | inactive | inactive | inactive | inactive | inactive | inactive | inactive | inactive | 15.5 µM (active) | inactive | – | – |
| CC[C@]1(O)C[C@@H]2CN(CCc3c([nH]c4ccccc34)[C@@](C(=O)OC)(c3cc4c(cc3OC)N(C)[C@H]3[C@@](O)(C(=O)OC)[C@H](OC(C)=O)[C@]5(CC)C=CCN6CC[C@]43[C@@H]65)C2)C1 | 10.6 µM (active) | – | – | – | inactive | inactive | – | inactive | inactive | 15 µM (active) and 26.6 µM (active) | inactive | 1.33 µM (active) and 119 nM (active) | inactive | 29.8 µM (active) | – | – | – | inactive | – |
| Oc1c(Cl)cc(Cl)c(Cl)c1Cc1c(O)c(Cl)cc(Cl)c1Cl | 13.3 µM (active) | 48.6 µM (active) | 43.1 µM (active) | – | inactive | – | inactive | 12 µM (active) and 26.9 µM (active) | 30.8 µM (active) and 34.7 µM (active) and inactive | 2.72 µM (active) and 1.72 µM (active) and 6.68 µM (active) | inactive | 6.09 µM (active) and 15.4 µM (active) and 8.41 µM (active) | inactive | – | – | inactive | 70.8 µM (active) and 79.6 µM (active) and inactive | – | -22.6% (inactive) |
| CC(C)(O)CCC(C)(C)O | inactive | inactive | inactive | inactive | inactive | inactive | inactive | inactive | inactive | inactive | inactive | inactive | inactive | inactive | inactive | inactive | inactive | – | – |
| CC[C@@H](N)CO | inactive | inactive | inactive | inactive | inactive | inactive | – | inactive | inactive | inactive | inactive | inactive | inactive | inactive | inactive | inactive | inactive | – | – |
| CCCCCCCCCCCC[N+](C)(C)C | 54.5 µM (active) | – | – | – | inactive | inactive | – | inactive | inactive | – | inactive | 68.4 µM (active) | inactive | inactive | 24.3 µM (active) and 61.1 µM (active) | 3.55 µM (active) and 3.56 µM (active) and 2.24 µM (active) | inactive and 79.6 µM (active) | inactive | – |
